High-throughput results (PubChem BioAssay)
In the library only some 19% were active in any assay of this set; here they are far more common.
HepG2 tox = counter-screen for TGF-b inhibitors: cytotoxicity in HepG2 cells. HepG2 CAGA-GFP viability, ATP luminescence, 18 h. Potency, µM (highest dose often 46.1 µM), hits mostly cytotoxic. 410,000 compounds, 0.76% hits
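HepG2 CAGA-GFP cells (1000/well, DMEM with 1% FBS) received compound, then TGF-beta at 500 pg/mL final, and were incubated 18 hours at 37 degrees C. Viability was read by CellTiter-Glo luminescence. Media-only wells were set as complete cell-killing and DMSO as no toxicity.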
TDP1 inh = blocks human tyrosyl-DNA phosphodiesterase 1 | Q9NUW8 | recombinant TDP1, AlphaScreen DNA substrate cleavage | Potency, µM (highest dose often 130 µM), usual class: inhibitors | 350,000 compounds, 0.28% hits; also: nearly all actives have a fitted effect of over 40% in size
Target sequence (Q9NUW8 whole entry, looked up): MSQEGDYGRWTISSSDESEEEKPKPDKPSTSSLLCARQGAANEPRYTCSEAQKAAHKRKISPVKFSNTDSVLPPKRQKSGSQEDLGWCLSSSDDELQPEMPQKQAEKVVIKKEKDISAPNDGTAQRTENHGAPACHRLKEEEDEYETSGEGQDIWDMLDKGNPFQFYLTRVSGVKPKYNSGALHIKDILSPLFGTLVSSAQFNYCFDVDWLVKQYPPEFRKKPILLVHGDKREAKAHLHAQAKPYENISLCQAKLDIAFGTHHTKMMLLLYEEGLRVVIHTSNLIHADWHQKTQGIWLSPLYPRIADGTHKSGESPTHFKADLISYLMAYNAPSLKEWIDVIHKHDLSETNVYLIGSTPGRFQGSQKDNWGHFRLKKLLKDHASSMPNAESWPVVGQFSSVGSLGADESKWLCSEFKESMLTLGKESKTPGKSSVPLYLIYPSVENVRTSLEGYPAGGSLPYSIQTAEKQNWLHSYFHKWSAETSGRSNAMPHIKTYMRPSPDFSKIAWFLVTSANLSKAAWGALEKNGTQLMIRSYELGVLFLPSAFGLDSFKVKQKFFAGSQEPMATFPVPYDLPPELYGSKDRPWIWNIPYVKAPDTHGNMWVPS
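Steps: enzyme plus compound, 15 min RT; add biotin/phosphotyrosine-FITC oligonucleotide (15 nM final), react 5 min; add donor/acceptor beads (10 ug/ml final), 10 min; read AlphaScreen. Tdp1 at 1 nM final.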
TGFb inhibitor = TGF-b pathway inhibition. HepG2 CAGA-GFP TGF-b/SMAD3 reporter, GFP fluorescence, 18 h; TGF-beta stimulated, 500 pg/mL final. Potency, µM (top dose mostly 46.1 µM), hits mostly inhibitors. 410,000 compounds, 1.2% hits; also: nearly all actives have a fitted effect of over 65% in size
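Smad-responsive CAGA-GFP expression was quantified in HEPG2 cells exposed to compounds and 500 pg/mL final TGF-beta for 18 h at 37 degrees C; unstimulated wells defined full inhibition.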
TDP1 cell CPT = DT40-hTDP1 cell growth loss with CPT; chicken DT40 Tdp1-/-;hTDP1 cells + 20 nM CPT, ATP luminescence, 48 h; Potency, µM (doses to about 46.2 µM), hits mostly inhibitors; 420,000 compounds, 12% hits; also: nearly all actives have a fitted effect of over 55% in size
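Chicken DT40 Tdp1-/- cells complemented with human TDP1, 400 cells/well, exposed to compounds plus 20 nM camptothecin for at least 48 h at 37 C; viability read as ATP content by CellTiter-Glo luminescence.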
IL-1B inflam inh = blocks inflammasome-driven IL-1 beta release; THP-1 LPS/ATP IL-1B secretion, AlphaLISA, 16 h; hits give low values; activity change, % at 57.5 µM; 360,000 compounds, 4.7% hits; AID 743279; in the data active = activity change below about -50%; inconclusive = mostly about -30% to -49%
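Secreted IL-1B measured by AlphaLISA bead assay after 16 h compound exposure of THP-1 cells; compounds (final up to 57.5 uM) added 1 h before LPS (250 ng/mL) and ATP (1.25 mM) stimulation; lower signal means less secretion.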
DT40 TDP1 no CPT = qHTS for Inhibitors of human tyrosyl-DNA phosphodiesterase 1 (TDP1): qHTS in cells in absence of CPT; DT40 Tdp1-/- hTDP1 cells, no CPT, ATP luminescence, 48 h; Potency, µM (titrated, usually from 46.2 µM), hits mostly inhibitors; 420,000 compounds, 15% hits; also: nearly all actives have a fitted effect of over 55% in size
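Growth kinetics read by CellTiter-Glo luminescence after ≥48 hr at 37 °C. Cells: DT40 Tdp1-/- stably carrying human TDP1, 400 per well, compound exposure in the absence of CPT (DMSO vehicle).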
Numbers stand for hits; - = inactive; ? = inconclusive; . = no result given; [ ] = remark or other dose. Unless noted, calls follow the shape of the dose curve; as a rule, active = well fitted curve in the direction sought with a large enough effect; inconclusive = small, poorly fitted or top-dose-only effect, or another doubt; inactive = no such curve, though single readings can be large; an effect the other way counts as inactive or inconclusive.

SMILES | HepG2 tox | TDP1 inh | TGFb inhibitor | TDP1 cell CPT | IL-1B inflam inh | DT40 TDP1 no CPT
COc1ccc(Cl)cc1NC(=O)CN(C)C(=O)C1CCN(C(=O)Nc2ccccc2)CC1 | - | - | - | - | - | -
C=CCC[C@H](Cc1ccc(F)cc1)C(=O)OC[C@@H](Cc1c[nH]c2ccccc12)NC(=O)[C@H](CC=C)CC(=O)NCCO | - | - | ? | 20.6µM | - | 16.4µM
Cc1ccc(C(CC(=O)NCC2(c3ccccc3)CCCC2)c2ccccc2)c(O)c1 (configuration not stated) | - | - | ? | 23µM | . | 16µM
O=C(CCn1cnc2onc(-c3ccc(F)cc3)c2c1=O)N1CCN(c2cccc(Cl)c2)CC1 | - | - | - | 16.4µM | . | 16.4µM
O=S(=O)(Nc1ccccc1OC(F)F)c1ccc(S(=O)(=O)N2CCCC2)cc1 | - | - | - | ? | - | ?
O=C(CSc1ccc(Cl)cc1)N1N=CCC1c1ccccc1 (configuration not stated) | - | - | - | ? | -63 | ?
CC(=O)SC[C@@H](C)C(=O)N1CCC[C@H]1C(=O)N[C@@H](Cc1ccccc1)C(=O)O | . | . | . | - | . | -
Cc1ccc(C(=O)NC2c3ccccc3-c3ccccc32)cc1 | - | - | - | 2.91µM | - | 3.66µM
COc1ccccc1C(=O)NCC(c1ccc(N(C)C)cc1)N1CCc2ccccc21 (configuration not stated) | - | - | ? | 21µM | . | 16µM
CNC(=O)C12CCC(C)(c3nc4cc(C)c(C)cc4nc31)C2(C)C (configuration not stated) | - | - | - | - | - | ?
CC1CCCN(CCCNC(=O)c2ccc3c(c2)N(Cc2cccc(Cl)c2)C(=O)c2ccccc2S3(=O)=O)C1 (configuration not stated) | - | - | ? | 6.5µM | . | 5.8µM
CCc1ccc(-c2nc(CN3CCC(C(=O)NCc4ccccc4OC)CC3)c(C)o2)cc1 | 14µM | - | ? | 18µM | ? | ?
CC(=O)c1c(C)[nH]c(C(=O)N2CCN(S(=O)(=O)c3ccc(C)cc3C)CC2)c1C | - | - | ? | ? | - | 18.4µM
O=C(COc1ncnc2ccc(Br)cc12)Nc1ccc(N2CCOCC2)cc1 | - | - | - | - | - | -
Cc1ccc(CCNC(=O)c2ccc(Cn3c(=O)c4cccn4c4cccnc43)cc2)cc1 | - | - | - | ? | . | ?
CCCN1C(=O)c2[nH]nc(-c3ccccc3O)c2C1c1cccc(OCc2ccccc2)c1 (configuration not stated) | 16µM | - | 11µM | 21µM | . | 9.2µM
Cn1cc(-c2cc3n(n2)CCC(=O)N3CC(=O)O)c2ccccc21 | - | - | . | - | . | -
COc1ccc(-c2csc3nc(-c4cccnc4)nc(Cl)c23)cc1OC | - | - | - | ? | -87 | ?
Cc1cccc(NC(=O)c2ccc(N3CCOCC3)c([N+](=O)[O-])c2)n1 | - | - | - | ? | - | ?
CCc1cccc(NS(=O)(=O)c2ccc3c(c2)N(CC(=O)OC)C(=O)CS3)c1 | - | - | - | 18µM | . | ?
COCCCNC(=S)NNC(=O)c1csc(C)n1 | - | . | - | - | - | ?
Cn1cccc1/C=N/NC(=O)c1sc2cc(Cl)ccc2c1Cl | . | - | . | . | . | .
CCCCCn1c(=S)[nH]c2cc(C(=O)N3CCN(C(=O)OCC)CC3)ccc2c1=O | - | -[0.0935 µM] | - | - | - | ?
